PubChem BioAssay (NCATS)
Results filed as inconclusive are left out. Calls of active or inactive are those of the source. The call rests on the fitted dose curve; in most records, active means well fitted curve in the direction sought with a large enough effect; inconclusive means small, poorly fitted or top-dose-only effect, or another doubt; inactive means no such curve, though single readings can be large; an effect the other way counts as inactive or inconclusive.

Experiments:
[1] = qHTS of pediatric cancer cell lines to identify multiple opportunities for drug repurposing: Primary screen for Saos-2 cells (AID 1347097); details: Saos-2 viability, CellTiter-Glo ATP luminescence, 48 h; series mostly up to 46 µM; further: nearly all actives have a fitted effect of over 40% in size; further: potency means the concentration at half of the fitted maximal effect
In short: (§1)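 ATP-based luminescence (CellTiter-Glo) quantifies viability after a 48-hour exposure. Compounds are dosed across 8 or 11 final concentrations; DMSO and 2.3 µM bortezomib serve as controls.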

[2] = qHTS of pediatric cancer cell lines to identify multiple opportunities for drug repurposing: Primary screen for SK-N-SH cells (AID 1347098); details: SK-N-SH viability, CellTiter-Glo luminescence, 48 h; series mostly up to 57 µM; further: nearly all actives have a fitted effect of over 65% in size; further: potency means the concentration at half of the fitted maximal effect
In short: (§2)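 Cells (500-1,000/well) rested 5 h, then received compounds for 48 h; metabolically active cells were measured by CellTiter-Glo luminescence. Final concentrations spanned up to 46 µM (MIPE, 11-point) or 0.59 nM-46 µM (NPC, 8-point) in primary screens, 11-point in follow-ups.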

[3] = qHTS of pediatric cancer cell lines to identify multiple opportunities for drug repurposing: Primary screen for NB1643 cells (AID 1347099); details: NB1643 neuroblastoma viability, CellTiter-Glo luminescence, 48 h; series mostly up to 46 µM; further: nearly all actives have a fitted effect of over 50% in size; further: potency means the concentration at half of the fitted maximal effect
In short: as §1

[4] = qHTS of pediatric cancer cell lines to identify multiple opportunities for drug repurposing: Primary screen for LAN-5 cells (AID 1347100); details: LAN-5 neuroblastoma viability, CellTiter-Glo luminescence, 48 h; series mostly up to 46 µM; further: potency means the concentration at half of the fitted maximal effect
In short: (§3)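 Cells (500-1,000/well) in growth media were settled 5 h at 37 degrees C, then given compounds for 48 h. Viability was read as CellTiter-Glo luminescence. Primary runs used MIPE at 11 points (0.78 nM-46 µM) and NPC at 8 points (0.59 nM-46 µM); follow-ups used 11 points.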

[5] = qHTS of pediatric cancer cell lines to identify multiple opportunities for drug repurposing: Primary screen for BT-12 cells (AID 1347101); details: BT-12 viability, CellTiter-Glo luminescence, 48 h; series mostly up to 57.3 µM; further: nearly all actives have a fitted effect of over 25% in size; further: potency means the concentration at half of the fitted maximal effect
In short: as §2

[6] = qHTS of pediatric cancer cell lines to identify multiple opportunities for drug repurposing: Primary screen for OHS-50 cells (AID 1347103); details: OHS-50 osteosarcoma viability, CellTiter-Glo luminescence, 48 h; series mostly up to 57.3 µM; further: nearly all actives have a fitted effect of over 40% in size; further: potency means the concentration at half of the fitted maximal effect
In short: as §2

[7] = qHTS of pediatric cancer cell lines to identify multiple opportunities for drug repurposing: Primary screen for RD cells (AID 1347104); details: RD rhabdomyosarcoma viability, CellTiter-Glo luminescence, 48 h; series mostly up to 46 µM; further: nearly all actives have a fitted effect of over 55% in size; further: potency means the concentration at half of the fitted maximal effect
In short: as §1

[8] = qHTS of pediatric cancer cell lines to identify multiple opportunities for drug repurposing: Primary screen for MG 63 (6-TG R) cells (AID 1347105); details: MG 63 (6-TG R) viability, CellTiter-Glo, 48 h; series mostly up to 46 µM; further: nearly all actives have a fitted effect of over 50% in size; further: potency means the concentration at half of the fitted maximal effect
In short: as §1

[9] = qHTS of pediatric cancer cell lines to identify multiple opportunities for drug repurposing: Primary screen for control Hh wild type fibroblast cells (AID 1347106); details: Hh wild-type fibroblast viability, CellTiter-Glo luminescence, 48 h; series mostly up to 46 µM;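 further: a drop in luminescence marks cytotoxicity and a rise apparent proliferation; nearly all actives have a fitted effect of over 55% in size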
In short: as §3

[10] = qHTS of pediatric cancer cell lines to identify multiple opportunities for drug repurposing: Primary screen for Rh30 cells (AID 1347107); details: Rh30 rhabdomyosarcoma viability, CellTiter-Glo luminescence, 48 h; series mostly up to 46 µM; further: nearly all actives have a fitted effect of over 75% in size
In short: as §3

[11] = qHTS of pediatric cancer cell lines to identify multiple opportunities for drug repurposing: Primary screen for Rh41 cells (AID 1347108); details: Rh41 rhabdomyosarcoma viability, CellTiter-Glo luminescence, 48 h; series mostly up to 46 µM;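 further: luminescence drop marks cytotoxic hits; nearly all actives have a fitted effect of over 70% in size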
In short: as §1

[12] = qHTS of pediatric cancer cell lines to identify multiple opportunities for drug repurposing: Primary screen for Rh18 cells (AID 1347102); details: Rh18 rhabdomyosarcoma viability, CellTiter-Glo luminescence, 48 h; series mostly up to 46 µM; further: nearly all actives have a fitted effect of over 65% in size
In short: as §3

[13] = qHTS of pediatric cancer cell lines to identify multiple opportunities for drug repurposing: Confirmatory screen for NB1643 cells (AID 1347109); details: NB1643 neuroblastoma cell viability; series mostly up to 45.9 µM; further: potency means the concentration at half of the fitted maximal effect; nearly all actives have a fitted effect of over 45% in size
In short: as §3

[14] = qHTS of pediatric cancer cell lines to identify multiple opportunities for drug repurposing: Confirmatory screen for SK-N-MC cells (AID 1347111); details: SK-N-MC cell viability; series mostly up to 45.9 µM;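 further: potency means the concentration at half of the fitted maximal effect; cells exposed to compound for 48 h before the readout; nearly all actives have a fitted effect of over 70% in size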
In short: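 Metabolically active cells were quantified by ATP-dependent luminescence (CellTiter-Glo, 15 min at room temperature) following 48 h treatment. Cells had been plated at 500-1,000 per well and settled for 5 h beforehand.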

[15] = qHTS of pediatric cancer cell lines to identify multiple opportunities for drug repurposing: Confirmatory screen for BT-12 cells (AID 1347112); details: BT-12 rhabdoid tumor cells, viability; series mostly up to 45.9 µM; further: potency means the concentration at half of the fitted maximal effect; nearly all actives have a fitted effect of over 55% in size
In short: as §3

[16] = qHTS of pediatric cancer cell lines to identify multiple opportunities for drug repurposing: Confirmatory screen for LAN-5 cells (AID 1347113); details: LAN-5 neuroblastoma cell viability; series mostly up to 45.9 µM; further: potency means the concentration at half of the fitted maximal effect; nearly all actives have a fitted effect of over 65% in size
In short: as §3

[17] = qHTS of pediatric cancer cell lines to identify multiple opportunities for drug repurposing: Confirmatory screen for NB-EBc1 cells (AID 1347115); details: NB-EBc1 neuroblastoma cells, viability (cytotoxicity); series mostly up to 45.9 µM;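 further: potency means the concentration at half of the fitted maximal effect; cells exposed to compound for 48 h before the viability read; nearly all actives have a fitted effect of over 45% in size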
In short: as §3

[18] = qHTS of pediatric cancer cell lines to identify multiple opportunities for drug repurposing: Confirmatory screen for BT-37 cells (AID 1347117); details: BT-37 pediatric cancer cells, viability; series mostly up to 45.9 µM;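 further: potency means the concentration at half of the fitted maximal effect; viability measured after 48 h of compound exposure; nearly all actives have a fitted effect of over 55% in size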
In short: as §3

Measured: Potency

OCCCc1ccccc1
not listed: [12] | [13] | [14] | [15] | [16] | [17] | [18]
inactive: all other assays above

O=C1Nc2cc(Cl)ccc2Oc2ccccc21
inactive: [1] | [2] | [3] | [4] | [5] | [12] | [7] | [10] | [11]

CN1Cc2cc(C(=O)N3CCC(C4CCNCC4)CC3)ccc2N[C@@H](CC(=O)O)C1=O
inactive: [1] | [2] | [3] | [4] | [5] | [6] | [7] | [8] | [9] | [11]

CCc1cccc2c(CCO)c[nH]c12
not listed: [12] | [13] | [14] | [15] | [16] | [17] | [18]
inactive: all other assays above

CCCCOCCOC(=O)c1cccnc1
not listed: [12] | [13] | [14] | [15] | [16] | [17] | [18]
inactive: all other assays above

CCc1cc(S(=O)(=O)O)c2cc(C(C)C)cccc1-2
inactive: [1] | [2] | [3] | [4] | [5] | [6] | [7] | [8] | [10] | [11]

CCCCCC1Nc2cc(C(F)(F)F)c(S(N)(=O)=O)cc2S(=O)(=O)N1 (stereo unspecified)
not listed: [12] | [13] | [14] | [15] | [16] | [17] | [18]
inactive: all other assays above

Cc1cc(CCCOc2c(C)cc(-c3noc(C(F)(F)F)n3)cc2C)on1
active: [6] 19.5 µM
not listed: [5] | [13] | [14] | [15] | [16] | [17] | [18]
inactive: all other assays above

CC(C)C(=O)OCc1cccc(OC(=O)[C@@H]2N3C(=O)[C@@H](NC(=O)Cc4ccccc4)[C@H]3SC2(C)C)c1
inactive: [1] | [2] | [3] | [4] | [5] | [7] | [8] | [9] | [10] | [11]

Cc1nc([N+](=O)[O-])cn1-c1ccc([N+](=O)[O-])cc1
not listed: [12] | [13] | [14] | [15] | [16] | [17] | [18]
inactive: all other assays above

CC[N+]1(CC)CCC(=C(c2ccccc2)c2ccccc2)C1C (stereo unspecified)
inactive: [1] | [2] | [3] | [4] | [12] | [7] | [9] | [10]

Cc1ccccc1N1CCN(CCc2nnc3n2CCCC3)CC1
inactive: [1] | [2] | [3] | [4] | [5] | [6] | [7] | [9] | [10]

CC(C)CCCC(C)NCCC(C)C (stereo unspecified)
not listed: [4] | [13] | [14] | [15] | [16] | [17] | [18]
inactive: all other assays above

O=C1CC[C@H](C(=O)N2CCCCC2)N1
not listed: [5] | [13] | [14] | [15] | [16] | [17] | [18]
inactive: all other assays above

Cc1ccc2ccc(Cl)cc2n1
inactive: [1] | [2] | [3] | [4] | [5] | [7] | [8] | [9] | [10] | [11]

CSc1ccc(/C=C2/C(C)=C(CC(=O)O)c3cc(F)ccc32)cc1
not listed: [4] | [13] | [14] | [15] | [16] | [17] | [18]
inactive: all other assays above

CN1C(=O)c2ccccc2C1=O
not listed: [4] | [13] | [14] | [15] | [16] | [17] | [18]
inactive: all other assays above

Cc1sccc1Br
not listed: [12] | [13] | [14] | [15] | [16] | [17] | [18]
inactive: all other assays above

O=[N+]([O-])c1cncn1CCN1CCOCC1
inactive: [1] | [2] | [3] | [4] | [5] | [6] | [7] | [9] | [10] | [11]

O=[N+]([O-])c1ccc(O)c2ncccc12
active: [1] 10.6 µM | [2] 3.44 µM | [3] 1.88 µM | [4] 3.76 µM | [5] 5.5 µM | [6] 5.5 µM | [7] 5.31 µM | [8] 6.68 µM | [13] 14.7 µM | [14] 8.27 µM | [15] 20.8 µM | [16] 9.27 µM | [17] 7.37 µM | [18] 7.37 µM
